Drawing on ChEMBL document CHEMBL3988442, “University of Dundee, Small-Polar-MMV Screening Library” (2021), this text covers Percent Effect for 11 compounds.

Design in all cases: scale not given: direction of the effect not stated beside the values
For assay [1], the target named is Protein translocase subunit SecA (Escherichia coli (strain K12)) (UniProt P10408). Description: Assay to Identify E. coli SecA ATPase Inhibitors. Format: functional. The note with it: 30 µM.
Assay [2] deals with T1, Ubiquitin-activating enzyme e1, putative (Leishmania donovani (strain BPK282A1)) (UniProt E9BSI1).
T1 sequence (whole entry): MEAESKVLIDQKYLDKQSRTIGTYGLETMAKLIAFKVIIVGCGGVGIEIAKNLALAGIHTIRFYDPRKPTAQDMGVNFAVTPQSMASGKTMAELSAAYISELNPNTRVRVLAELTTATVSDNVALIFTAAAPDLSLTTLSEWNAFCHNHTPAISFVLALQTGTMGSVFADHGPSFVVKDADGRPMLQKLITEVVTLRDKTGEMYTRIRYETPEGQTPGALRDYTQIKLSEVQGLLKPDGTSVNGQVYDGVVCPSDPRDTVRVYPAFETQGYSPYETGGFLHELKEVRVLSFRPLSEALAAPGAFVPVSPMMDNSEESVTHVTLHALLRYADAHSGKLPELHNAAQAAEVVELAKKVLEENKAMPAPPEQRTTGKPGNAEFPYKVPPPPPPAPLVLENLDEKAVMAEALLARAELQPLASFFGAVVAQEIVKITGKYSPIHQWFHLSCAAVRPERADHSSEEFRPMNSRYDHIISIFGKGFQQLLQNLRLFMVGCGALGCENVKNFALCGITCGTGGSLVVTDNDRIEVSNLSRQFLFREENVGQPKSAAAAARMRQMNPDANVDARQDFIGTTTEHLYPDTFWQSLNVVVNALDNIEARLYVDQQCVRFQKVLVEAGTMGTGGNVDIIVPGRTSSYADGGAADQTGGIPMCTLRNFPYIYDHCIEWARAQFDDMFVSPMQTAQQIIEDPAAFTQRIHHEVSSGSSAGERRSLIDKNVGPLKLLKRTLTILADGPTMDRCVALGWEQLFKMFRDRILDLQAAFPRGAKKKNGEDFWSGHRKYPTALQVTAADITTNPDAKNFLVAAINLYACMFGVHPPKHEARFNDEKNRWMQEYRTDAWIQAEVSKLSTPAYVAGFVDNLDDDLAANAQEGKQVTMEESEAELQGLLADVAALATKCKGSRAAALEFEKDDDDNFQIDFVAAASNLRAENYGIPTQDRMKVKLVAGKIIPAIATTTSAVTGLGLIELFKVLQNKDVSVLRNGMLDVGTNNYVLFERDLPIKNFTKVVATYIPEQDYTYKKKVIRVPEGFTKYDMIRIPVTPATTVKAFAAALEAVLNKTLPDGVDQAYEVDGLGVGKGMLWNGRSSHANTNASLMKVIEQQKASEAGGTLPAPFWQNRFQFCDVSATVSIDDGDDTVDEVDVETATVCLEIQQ
Nature of the assay: Leishmania donovani Ubiquitin Activating Enzyme (LdE1). Format: functional. The conditions noted are these: 30 µM.

In assay [3] the target is AMP-activated protein kinase, AMPK (Homo sapiens) (UniProt P54646+O43741+P54619+Q9UGJ0+Q9Y478+Q13131+Q9UGI9). Nature of the assay: AMP-dependent Kinase enzyme assay. An in vitro enzyme assay that detects ADP turnover that is directly proportional to AMPK activity. This uses naive AMPK that is activated during the assay with MK-8722. The conditions noted are these: 30 µM. Format: functional.

In assay [4] the target is Sialic acid-binding Ig-like lectin 9 (Homo sapiens) (UniProt Q9Y336). Description: Hs-Siglec9 ALPHAscreen SOP 20170721. The note with it: 10 µM. On the technique in general: Alpha assays give light when donor and acceptor beads are brought close together.
Sialic acid-binding Ig-like lectin 9 (Homo sapiens), sequence (Q9Y336 whole entry): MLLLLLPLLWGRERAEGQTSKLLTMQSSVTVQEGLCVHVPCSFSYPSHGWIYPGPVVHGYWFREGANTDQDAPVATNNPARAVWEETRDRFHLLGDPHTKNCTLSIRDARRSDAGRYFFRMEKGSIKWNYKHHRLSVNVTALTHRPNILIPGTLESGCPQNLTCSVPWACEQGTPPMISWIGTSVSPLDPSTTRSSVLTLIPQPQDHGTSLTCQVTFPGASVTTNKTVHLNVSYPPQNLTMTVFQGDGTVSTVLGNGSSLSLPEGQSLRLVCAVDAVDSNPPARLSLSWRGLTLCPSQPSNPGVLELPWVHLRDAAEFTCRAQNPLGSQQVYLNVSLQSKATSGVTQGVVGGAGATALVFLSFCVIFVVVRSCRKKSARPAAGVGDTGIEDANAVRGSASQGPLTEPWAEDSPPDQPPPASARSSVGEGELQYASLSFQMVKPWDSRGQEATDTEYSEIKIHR
For a further assay, the system named is Trypanosoma cruzi. Nature of the assay: Trypanosoma cruzi phosphomannomutase and mannose-1-phosphate guanylyltransferase assay. Format: functional. The conditions noted are these: 10 µM.
In assay [5] the target is T2, Arginase-2, mitochondrial (Homo sapiens) (UniProt P78540).
T2 sequence (whole entry): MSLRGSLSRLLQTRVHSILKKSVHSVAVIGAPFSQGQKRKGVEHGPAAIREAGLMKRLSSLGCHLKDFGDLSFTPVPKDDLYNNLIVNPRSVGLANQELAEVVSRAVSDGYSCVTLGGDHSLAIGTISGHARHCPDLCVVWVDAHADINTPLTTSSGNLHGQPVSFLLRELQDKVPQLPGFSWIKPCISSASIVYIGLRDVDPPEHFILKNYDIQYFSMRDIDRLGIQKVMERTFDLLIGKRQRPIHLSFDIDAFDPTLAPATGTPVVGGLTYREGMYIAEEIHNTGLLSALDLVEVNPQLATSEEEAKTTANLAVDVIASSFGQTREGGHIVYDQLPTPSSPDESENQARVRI
Nature of the assay: in vitro enzyme assay to detect the production of urea directly proportional to the activity of Arginase II. Further: in the data most compounds retested in dose-response had high values. Format: functional. The note with it: 33.3 µM.

Assay [6] concerns the target T3, Proteasome subunit beta (Trypanosoma cruzi) (UniProt O96673).
T3 sequence (whole entry): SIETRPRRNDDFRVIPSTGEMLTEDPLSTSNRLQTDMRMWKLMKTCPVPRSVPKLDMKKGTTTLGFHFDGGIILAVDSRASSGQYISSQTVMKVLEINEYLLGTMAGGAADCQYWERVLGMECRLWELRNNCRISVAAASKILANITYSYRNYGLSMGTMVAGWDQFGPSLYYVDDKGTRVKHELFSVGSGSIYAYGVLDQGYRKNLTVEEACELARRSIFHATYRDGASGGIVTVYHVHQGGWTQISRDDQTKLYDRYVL
Description: Trypanosoma cruzi proteasome chymotrypsin-like activity (TcProtChymo) assay. Further: in the data most compounds retested in dose-response had high values. The note with it: 9.37 µM. Format: functional.

The species named for the next assay is Homo sapiens. Nature of the assay: To identify inhibition of the IFN signalling (Jak-Stat) pathway via expression of an eGFP reporter gene under the control of an IFN-stimulated response element (ISRE) containing MxA promoter. The conditions noted are these: 30 µM. Format: functional.
The target of assay [7] is T4, Tyrosyl-tRNA synthetase, putative (Trypanosoma cruzi (strain CL Brener)) (UniProt Q4DSP6).
T4 sequence (whole entry): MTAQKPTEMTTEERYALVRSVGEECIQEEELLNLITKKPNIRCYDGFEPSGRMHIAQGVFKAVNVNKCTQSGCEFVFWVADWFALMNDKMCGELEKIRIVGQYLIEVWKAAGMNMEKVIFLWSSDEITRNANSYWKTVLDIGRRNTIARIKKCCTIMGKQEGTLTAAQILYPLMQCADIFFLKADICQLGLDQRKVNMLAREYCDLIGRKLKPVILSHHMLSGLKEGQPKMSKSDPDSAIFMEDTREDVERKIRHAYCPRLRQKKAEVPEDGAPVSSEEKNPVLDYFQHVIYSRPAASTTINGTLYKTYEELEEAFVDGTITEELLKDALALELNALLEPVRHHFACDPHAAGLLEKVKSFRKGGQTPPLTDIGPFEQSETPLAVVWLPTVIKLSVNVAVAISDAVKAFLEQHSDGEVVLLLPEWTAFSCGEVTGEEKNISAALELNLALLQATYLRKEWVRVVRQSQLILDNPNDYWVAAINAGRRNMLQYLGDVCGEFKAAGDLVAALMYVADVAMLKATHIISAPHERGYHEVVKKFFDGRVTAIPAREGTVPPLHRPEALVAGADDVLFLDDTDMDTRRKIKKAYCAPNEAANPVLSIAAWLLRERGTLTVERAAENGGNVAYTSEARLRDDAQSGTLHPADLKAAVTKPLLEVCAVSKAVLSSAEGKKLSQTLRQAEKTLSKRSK
Description: Trypanosoma cruzi tyrosyl tRNA synthetase (TcYRS) _High Tyrosine SOP. Further: in the data most compounds retested in dose-response had high values. Format: functional. The note with it: 30 µM.

In assay [8] the target is T4, Tyrosyl-tRNA synthetase, putative (Trypanosoma cruzi (strain CL Brener)). Nature of the assay: Trypanosoma cruzi tyrosyl tRNA synthetase (TcYRS) SOP. Format: functional. The note with it: 30 µM.
Assay [9] has as its target Chromo domain-containing protein 1 (Saccharomyces cerevisiae (strain ATCC 204508 / S288c) (Baker's yeast)) (UniProt P32657). Nature of the assay: ScCHD-1 Enzyme Inhibition Assay. Further: in the data most compounds retested in dose-response had high values. Format: functional. The note with it: 30 µM.

For some of these results: Entries with a potency or affinity are not part of this list.

Chromo domain-containing protein 1 (Saccharomyces cerevisiae (strain ATCC 204508 / S288c) (Baker's yeast)), sequence (P32657 whole entry, the tested form may be a part): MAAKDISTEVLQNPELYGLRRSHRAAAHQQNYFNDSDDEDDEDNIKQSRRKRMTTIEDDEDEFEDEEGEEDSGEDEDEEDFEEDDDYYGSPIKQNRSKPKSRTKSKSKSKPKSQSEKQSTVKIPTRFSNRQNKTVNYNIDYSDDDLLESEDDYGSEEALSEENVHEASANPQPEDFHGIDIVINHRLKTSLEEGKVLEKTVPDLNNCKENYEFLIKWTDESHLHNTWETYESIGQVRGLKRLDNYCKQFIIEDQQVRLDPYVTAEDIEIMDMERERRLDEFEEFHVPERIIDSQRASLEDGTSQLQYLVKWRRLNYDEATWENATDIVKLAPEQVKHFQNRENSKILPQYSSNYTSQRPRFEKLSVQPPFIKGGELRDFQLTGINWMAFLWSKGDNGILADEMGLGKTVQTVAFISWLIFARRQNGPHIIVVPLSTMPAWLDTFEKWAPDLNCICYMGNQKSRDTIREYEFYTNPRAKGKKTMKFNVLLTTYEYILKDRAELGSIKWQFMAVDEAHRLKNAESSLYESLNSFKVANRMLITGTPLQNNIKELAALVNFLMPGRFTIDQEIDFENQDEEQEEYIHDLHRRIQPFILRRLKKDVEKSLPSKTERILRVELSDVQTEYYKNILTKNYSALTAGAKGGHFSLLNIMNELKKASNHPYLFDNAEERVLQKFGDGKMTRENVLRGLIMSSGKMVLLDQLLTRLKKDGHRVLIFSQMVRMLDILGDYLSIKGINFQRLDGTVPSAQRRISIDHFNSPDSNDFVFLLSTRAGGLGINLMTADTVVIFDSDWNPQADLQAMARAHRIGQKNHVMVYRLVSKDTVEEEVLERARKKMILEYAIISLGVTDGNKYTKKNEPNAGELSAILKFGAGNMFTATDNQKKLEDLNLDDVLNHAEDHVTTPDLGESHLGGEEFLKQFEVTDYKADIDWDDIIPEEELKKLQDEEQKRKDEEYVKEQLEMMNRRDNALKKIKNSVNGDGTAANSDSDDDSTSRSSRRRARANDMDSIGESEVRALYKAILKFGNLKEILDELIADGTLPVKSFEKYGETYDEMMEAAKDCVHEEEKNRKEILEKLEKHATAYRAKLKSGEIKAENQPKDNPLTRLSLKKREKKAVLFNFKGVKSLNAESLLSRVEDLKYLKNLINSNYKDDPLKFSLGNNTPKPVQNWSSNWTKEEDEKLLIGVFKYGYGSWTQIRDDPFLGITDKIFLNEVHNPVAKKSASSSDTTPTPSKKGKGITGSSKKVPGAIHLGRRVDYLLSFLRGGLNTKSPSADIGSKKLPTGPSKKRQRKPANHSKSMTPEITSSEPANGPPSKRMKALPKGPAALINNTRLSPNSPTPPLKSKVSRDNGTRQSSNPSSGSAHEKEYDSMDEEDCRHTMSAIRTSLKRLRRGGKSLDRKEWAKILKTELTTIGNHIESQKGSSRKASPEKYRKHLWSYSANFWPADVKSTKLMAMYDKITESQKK
Protein translocase subunit SecA (Escherichia coli (strain K12)), sequence (P10408 whole entry): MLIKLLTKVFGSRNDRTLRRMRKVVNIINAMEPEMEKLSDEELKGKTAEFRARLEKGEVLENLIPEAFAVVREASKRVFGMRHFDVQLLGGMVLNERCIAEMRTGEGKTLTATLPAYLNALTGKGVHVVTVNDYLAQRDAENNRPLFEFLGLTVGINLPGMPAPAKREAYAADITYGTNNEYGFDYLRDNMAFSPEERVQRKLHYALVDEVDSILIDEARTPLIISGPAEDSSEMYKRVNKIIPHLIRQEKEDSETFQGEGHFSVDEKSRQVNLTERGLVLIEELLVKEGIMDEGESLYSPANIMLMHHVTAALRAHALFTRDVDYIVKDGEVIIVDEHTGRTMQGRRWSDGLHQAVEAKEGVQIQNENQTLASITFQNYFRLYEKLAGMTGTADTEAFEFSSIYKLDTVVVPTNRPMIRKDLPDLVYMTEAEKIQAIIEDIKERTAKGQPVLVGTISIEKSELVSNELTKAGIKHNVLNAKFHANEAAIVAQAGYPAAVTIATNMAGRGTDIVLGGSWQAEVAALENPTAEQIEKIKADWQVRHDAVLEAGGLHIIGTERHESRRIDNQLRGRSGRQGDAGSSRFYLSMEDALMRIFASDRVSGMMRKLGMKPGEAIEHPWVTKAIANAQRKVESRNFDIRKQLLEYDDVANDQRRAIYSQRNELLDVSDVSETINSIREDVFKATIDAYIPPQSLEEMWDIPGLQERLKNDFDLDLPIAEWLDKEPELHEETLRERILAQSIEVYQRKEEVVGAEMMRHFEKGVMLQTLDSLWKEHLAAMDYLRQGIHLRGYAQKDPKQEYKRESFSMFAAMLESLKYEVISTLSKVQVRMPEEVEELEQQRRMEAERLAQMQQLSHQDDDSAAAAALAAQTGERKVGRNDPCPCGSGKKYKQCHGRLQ

Consider `COc1ccc(-c2nc(CN3CCOCS3(=O)=O)c(C)o2)cc1`, for which the Percent Effect in assay [1] is -1.22%; in [2] it was 8%; in [3], -8.87%; in assay [4], 2.98%; in the assay with Trypanosoma cruzi, -4.58%; in assay [5], -3.12%. Also, the Percent Effect is 14.8% in [6]; 10.4% in the assay listed under Homo sapiens; 2.73% in assay [7]; 8.64% in [8]; -5.54% in assay [9].

Take `O=C(Nc1cccc(CNCc2csc(Br)c2)c1)C1CC1`: the Percent Effect was -8.41% in assay [1]; 23.7% in assay [2]; -5.54% in assay [3]; -1.24% in assay [4]; 5.32% in the assay with Trypanosoma cruzi; 2.16% in assay [5]. Further, the Percent Effect in [6] was 7.19%; in the assay filed under Homo sapiens, 37.8%; in assay [7] it was 3.45%; in assay [8], 25.9%; in [9] it was -8.55%.

For the compound `CN1N=C(C(=O)NCc2ccc3c(c2)CCCN3C)CCC1=O`, the Percent Effect in assay [1] was -4.45%; in assay [2], 8.86%; in assay [3], 30.5%; in assay [4] it was -1.03%; in the assay on Trypanosoma cruzi it was 4.41%; in assay [5] it was 0.215%. In addition, the Percent Effect in assay [6] was 21.4%; in the assay filed under Homo sapiens, 0.664%; in [7], 6.25%; in assay [8], 10.1%; in assay [9], -23%.

Consider `CC(C)C(=O)NCC(=O)N(C)C1CCCN(C2Cc3ccccc3C2)C1` (stereo unspecified), for which the Percent Effect in assay [1] is 0.272%; in assay [2], 8.11%; in assay [3] it was -4.7%; in assay [4] it was 3.43%; with Trypanosoma cruzi, -3.48%; in assay [5] it was 0.476%. The Percent Effect in assay [6] is 14.3%; in the assay filed under Homo sapiens it was 11.7%; in [7], -1.59%; in assay [8] it was -26.8%; in assay [9], -2.54%.

For the compound `Cc1cnn(CC(C)NCc2nc(-c3ccco3)no2)c1` (stereo unspecified), the Percent Effect in assay [1] was -7.61%; in assay [2] it was 12.5%; in assay [3] it was -18.7%; in [4], 40.6%; with Trypanosoma cruzi it was 7.09%; in assay [5] it was 9.27%. The Percent Effect in assay [6] was found to be 14.9%; in the assay filed under Homo sapiens it was 4.8%; in assay [7], 3.16%; in assay [8] it was 12.8%; in assay [9] it was 10.7%.

Turning to `CCc1nnc2n1CCN(C(=O)c1ccc(-c3ccco3)nc1C)C2`, the Percent Effect is -6.22% in assay [1]; 17.7% in assay [2]; -3.04% in assay [3]; 13.8% in [4]; 5.57% in the assay with Trypanosoma cruzi; -2.28% in assay [5]. The Percent Effect in assay [6] is 12.5%; in the assay listed under Homo sapiens, 2.35%; in [7], 10.3%; in assay [8] it was 16.5%; in assay [9], -9.52%.

Turning to `O=C(C1CCCCN1Cc1nc(-c2ccco2)no1)N1CCCC1` (stereo unspecified), the Percent Effect was -8.23% in [1]; -2.7% in [2]; 7.91% in [3]; 4.5% in assay [4]; -5.11% in the assay on Trypanosoma cruzi; -1.66% in assay [5]. Moreover, the Percent Effect is 2.33% in [6]; 6.46% in the assay filed under Homo sapiens; 0% in assay [7]; 3.66% in assay [8]; 5.11% in [9].

In the case of `CC(Cn1cccn1)NC(=O)Nc1nccs1` (stereo unspecified), the Percent Effect was -5.47% in assay [1]; 10.4% in assay [2]; 1.39% in [3]; 4.54% in assay [4]; -3.37% in the assay with Trypanosoma cruzi; 0.712% in assay [5]. Also, the Percent Effect is 5.57% in [6]; 17.5% in the assay filed under Homo sapiens; 4.85% in [7]; 19.5% in assay [8]; -5.22% in [9].

For `Cn1cc(C2CCCN2C(=O)Cc2n[nH]c3ccccc23)cn1` (stereo unspecified), the Percent Effect was -3.26% in [1]; 22.8% in assay [2]; 4.87% in assay [3]; -9.88% in [4]; 6.33% in the assay on Trypanosoma cruzi; 0.76% in assay [5]. For the same compound, the Percent Effect in [6] was 13%; in the assay filed under Homo sapiens, 7.84%; in [7] it was 6.4%; in [8], 21.5%; in assay [9] it was -11.7%.

Regarding `O=C(c1ccc(N2CCCC2)nn1)N1CCCC(n2cccn2)C1` (stereo unspecified), the Percent Effect was -6.6% in assay [1]; 10.5% in assay [2]; -3% in [3]; -5.01% in assay [4]; -6.44% in the assay with Trypanosoma cruzi; 5.4% in assay [5]. The Percent Effect in assay [6] was 5.33%; in the assay filed under Homo sapiens it was -4.4%; in [7] it was 4.43%; in assay [8], 3.7%; in assay [9], 1.12%.

For `O=C1CN(Cc2nnc(-c3ccc(Br)cc3)o2)CCN1`, the Percent Effect in [1] was 0.69%; in [2] it was 18.1%; in [3], -9.97%; in assay [4], 2.35%; in the assay on Trypanosoma cruzi, 2.04%; in [5], -1.77%. Also, the Percent Effect is 15.6% in [6]; 11.5% in the assay filed under Homo sapiens; 2.1% in assay [7]; 2.56% in [8]; -3.39% in [9].
